Drawing on PubChem BioAssay AID720551 (National Center for Advancing Translational Sciences (NCATS), 2013), this text covers activity change for 91 compounds.

Screen size: about 340,000 compounds; about 1,300 (0.38%) were called active. Many of the other results were omitted from the sample, so actives are more common in it than they were. A number with no mark means an inactive call.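 The calls were made as follows: active = maximum activity change below -70%; inconclusive = maximum activity change between -70% and -50%; inactive = maximum activity change above -50%.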
% is scaled to controls: 0 for no effect and ±100 for the full control effect.

For the assay, the target named is Voltage-gated inwardly rectifying potassium channel KCNH2 (Homo sapiens) (UniProt Q12809). Kind of assay: qHTS for Inhibitors of KCHN2 3.1: Wildtype qHTS. The settings on record: U2OS, BacMam KCNH2, thallium flux FluxOr; at 1.84 µM; hits give low values. The source says: Many antipsychotic drugs that inhibit the neurotransmitter dopamine also bind to hERG1 channel which might help explain their antipsychotic activity but also produces cardiac side effects. The discovery of the novel KCNH2 3.1 isoform offers a potential new target for the development of antipsychotic drugs without cardiac side effects. This proposal will use a high throughput thallium flux assay developed for KCNH2 to screen compounds that modulate the activity of KCNH2 3.1. The wild type KCNH2 channel will also be screened in parallel to help define the selective modulators of this KCNH2 3.1 potassium channel. The resulting compounds will be validated in electrophysiology experiments. The availability of animal models will allow future testing in vivo for effects on memory and other aspects of animal physiology linked with psychosis. NIH Chemical Genomics Center [NCGC] NIH Molecular Libraries Probe Centers Network [MLPCN] MLPCN Grant: MH096539 Assay Submitter (PI): James Barrow, Johns Hopkins University, Lieber Institute for Brain Development
Chain of Voltage-gated inwardly rectifying potassium channel KCNH2 (Homo sapiens) (Q12809 whole entry, looked up, canonical isoform): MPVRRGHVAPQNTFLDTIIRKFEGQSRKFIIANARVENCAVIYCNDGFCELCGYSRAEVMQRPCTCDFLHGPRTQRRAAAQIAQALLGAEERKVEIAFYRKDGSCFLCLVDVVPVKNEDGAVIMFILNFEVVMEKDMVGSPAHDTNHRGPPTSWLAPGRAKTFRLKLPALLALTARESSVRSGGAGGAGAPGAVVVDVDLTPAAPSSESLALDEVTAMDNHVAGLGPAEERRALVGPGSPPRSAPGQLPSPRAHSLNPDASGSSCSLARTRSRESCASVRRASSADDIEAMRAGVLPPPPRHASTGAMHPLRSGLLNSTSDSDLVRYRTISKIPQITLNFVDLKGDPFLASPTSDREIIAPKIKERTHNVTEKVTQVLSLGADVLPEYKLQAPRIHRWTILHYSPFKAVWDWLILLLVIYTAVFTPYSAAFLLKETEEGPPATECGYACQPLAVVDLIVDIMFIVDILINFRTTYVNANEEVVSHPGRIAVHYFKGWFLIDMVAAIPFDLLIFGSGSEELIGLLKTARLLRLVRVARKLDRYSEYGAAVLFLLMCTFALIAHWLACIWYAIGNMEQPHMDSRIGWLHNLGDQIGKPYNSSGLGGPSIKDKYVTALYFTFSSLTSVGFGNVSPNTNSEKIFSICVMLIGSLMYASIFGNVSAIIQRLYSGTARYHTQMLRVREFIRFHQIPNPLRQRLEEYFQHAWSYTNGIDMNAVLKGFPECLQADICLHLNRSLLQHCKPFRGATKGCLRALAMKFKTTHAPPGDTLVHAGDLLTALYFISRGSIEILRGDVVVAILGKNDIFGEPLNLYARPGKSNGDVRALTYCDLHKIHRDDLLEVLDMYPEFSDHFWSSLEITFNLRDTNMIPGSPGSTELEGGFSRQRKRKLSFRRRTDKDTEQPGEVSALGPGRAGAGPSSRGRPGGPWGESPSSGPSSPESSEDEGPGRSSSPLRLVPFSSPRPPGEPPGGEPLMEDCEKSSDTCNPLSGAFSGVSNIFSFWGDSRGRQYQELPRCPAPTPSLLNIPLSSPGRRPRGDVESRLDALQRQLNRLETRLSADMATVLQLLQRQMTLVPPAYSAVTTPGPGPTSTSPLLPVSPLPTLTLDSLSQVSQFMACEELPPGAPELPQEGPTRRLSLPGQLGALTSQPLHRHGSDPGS
U2OS cells were resuspended in cell media containing 10% fetal calf serum (FCS) at a concentration of 2 million cells / mL. The solution was treated with the Wild-type virus at 2.03 x 10^8 / mL and allowed to incubate at room temperature in the dark. After 4 hours of incubation, DMEM + 10% fetal bovine serum (FBS) was added to the cell solution. Three microliter was then dispensed into a 1536 tissue culture treated black assay plates which were incubated overnight at 37 C. Two microliter of loading buffer (HBSS + HEPES + Red40 dye quencher + FluxOr dye) was added and the assay plates were incubated for 45 min at room temperature in the dark. […] A stimulation buffer was added to the plate and the second kinetic read (2 min) was obtained. The rate constant was calculated from the kinetic reads and normalized to the positive and negative DMSO controls.
In general terms: qHTS replaces the single test concentration by a dilution series.
For `O=C(CN1CCN(CC(=O)Nc2ccc3c(c2)OCO3)CC1)Nc1ccc(F)cc1`, the activity change is -129% (active).
Under `CCCCNc1nc2ccccc2nc1NS(=O)(=O)c1cccs1` stands -1.02%.
Take `C[C@H]1CCC(=O)N([C@H](CSc2ccccc2)Cc2ccccc2)CC1`: the activity change was 9.67%.
Under `Nc1cc(C(=O)N2CCN(c3ccccc3Cl)CC2)ccc1N1CC2CC(C1)c1cccc(=O)n1C2` (stereo unspecified) stands 6.37%.
To `Cc1cc(=O)c2ccc(NC(=O)c3ccccc3)cc2[nH]1` belongs 13.6%; to `Cn1c(CNC(=O)c2ccccc2F)nnc1SCc1ccc(F)cc1`, 6.63%.
To `COc1cccc(CC2(CO)CCCN(Cc3nc(-c4cccs4)oc3C)C2)c1` (stereo unspecified) belongs -11.7%; to `Cc1cccc(C)c1OCC(O)CN1CCCCC1` (stereo unspecified), -71.1% (active); to `CCOC(=O)C1CCCN(Cc2nc(N)nc(Nc3ccc(C)cc3)n2)C1` (stereo unspecified), 27.8%.
For the compound `CCOCCCN(C)C1CCN(C(=O)c2oc3ccccc3c2NC(=O)Cc2cccc([N+](=O)[O-])c2)CC1`, the activity change was -97.4% (active).
Under `CCC(CC)C(=O)Nc1ccc(S(=O)(=O)Nc2nccs2)cc1` stands 0.976%.
To `Cc1ccc(C(=O)N/C(=C/c2ccc(-c3cccc([N+](=O)[O-])c3)o2)C(=O)NCCCN(C)C)cc1` belongs -0.553%; to `COCCNC(=O)c1ccc(N2CCC3(CC2)OCCO3)c([N+](=O)[O-])c1`, -4.71%.
Under `Cc1ccc(S(=O)(=O)NN=C2CC(C)(C)CC(=O)C2(C)C)cc1` stands -3.73%.
Regarding `COc1ccc(CCNC(=O)CCc2cn(C)c3ccccc23)c(OC)c1`, the activity change was 6.58%.
To `CCCC[C@@H]1CN=C(N)N1CCc1cccc(F)c1` belongs -2.35%.
Under `CCOCCCN(C)C1CCN(C(=O)c2oc3ccccc3c2NC(=O)COc2cccc(C)c2)CC1` stands -82.2% (active); under `CCOC(=O)CNC(=O)CN1C(=O)CCSc2ccccc21`, 10.6%; under `COc1ccc(CCNC(=O)CN2C(=O)CCSc3ccccc32)c(OC)c1`, -169% (active).
`O=C(NCc1nnnn1-c1ccc(Cl)cc1)c1ccc2c(c1)OCO2`: the activity change was -76.9% (active).
To `COc1ccc(NC(=O)CCCOc2ccc(C(C)=O)cc2)cc1S(=O)(=O)N1CCCCC1` belongs -1.81%; to `CO/N=C/c1ccc(N2CCN(C(=O)c3cccc(Cl)c3)CC2)c([N+](=O)[O-])c1`, -11.9%; to `CC1CCc2[nH]c3ccc(C(=O)N(C)CC(=O)Nc4cccc(F)c4)cc3c2C1` (stereo unspecified), 2.89%.
To `C[C@H]1CN([C@@H](C)CO)C(=O)CCCn2cc(nn2)CO[C@@H]1CN(C)S(=O)(=O)c1cccc(C#N)c1` belongs -15.1%.
Regarding `CCc1cc(C(=O)c2ccc(OC)cc2)c(NC(=O)CN2CCN(C)CC2)s1`, the activity change is -79.3% (active).
To `COC(=O)C(Cc1c[nH]c2ccccc12)NC(=O)CCNC(=O)c1ccco1` (stereo unspecified) belongs 0.0904%; to `COc1cc(NC(=O)C2=C(C)OCCS2)c(Cl)cc1C(=O)NCCCN1CCCC(C)C1` (stereo unspecified), 15%.
To `COc1ccc(C(=O)NC2CC2)cc1OC1CCN(C/C=C/c2ccccc2)CC1` belongs -83.5% (active); to `CCOC(=O)c1cnn2c(SC)ncnc12`, 9.2%; to `Cc1ccc([C@H]2N[C@]3(CCCN(CC4CCCCC4)C3=O)[C@H]3C(=O)N(Cc4ccccc4)C(=O)[C@@H]23)cc1`, 2.25%.
To `COc1ccc(SC[C@H](Cc2ccccc2)N2CCN(CCc3ccccc3)CCC2=O)cc1` belongs -108% (active).
As to `O=Cc1cn(CCOc2ccc(F)cc2)c2ccccc12`, the activity change was -0.818%.
To `CC1CN(C(=O)CCC(=O)NCCCN2CCC(Cc3ccccc3)CC2)c2cc(Cl)ccc2O1` (stereo unspecified) belongs -88.2% (active).
Under `Cc1cc(OCC(=O)Nc2nccs2)c2c(C)c(C)c(=O)oc2c1` stands -4.04%; under `O=C1c2ccccc2C(O)N1Cc1ccccc1Cl` (stereo unspecified), 23.3%.
In the case of `O=C(CSc1nnc(-c2cccnc2)n1Cc1ccco1)c1ccc(Cl)c(Cl)c1`, the activity change was 1.21%.
In the case of `C/C=C(\C)C(=O)NCCN1C2=NC[C@H](Cc3ccc(O)cc3)N2C[C@@H]1Cc1ccc(OC)cc1`, the activity change was -2.93%.
Under `COc1ccc(C[C@H]2CN3C(=NC[C@H]3C)N2CCNC(=O)CCC2CCCCC2)cc1` stands -97.2% (active).
Under `COc1ccc(NC(=O)C[C@H]2C(=O)N(CCc3ccccc3)C[C@@H]2C)cc1` stands -25.6%; under `CC(OC(=O)c1cccnc1Cl)C(=O)NC1CCCCC1` (stereo unspecified), 10.4%; under `CCN(CC)CCN(C(=O)c1ccc2c(c1)CCCC2)c1nc2c(OC)cccc2s1`, -10.1%.
Under `CC(C)NC(=O)Nc1ccc2c(c1)C(=O)N([C@H](C)CO)C[C@H](C)[C@@H](CN(C)Cc1ccc(C(F)(F)F)cc1)OCCCC[C@@H](C)O2` stands -10.8%; under `O=C(/C=C/c1ccc(Cl)cc1)N1CCN(c2ccccc2[N+](=O)[O-])CC1`, -71.4% (active); under `Cc1nnc(SC(C)C(=O)c2c[nH]c3ccccc23)n1C1CC1` (stereo unspecified), -2.83%.
In the case of `O=C(OCc1ccccc1)N1CCC2CC1c1cc(N3CCN(S(=O)(=O)c4cc(Cl)cc(Cl)c4)CC3)ccc12` (stereo unspecified), the activity change was 3.43%.
Under `COc1ccc(CN2CCN(Cc3ccc(OC)c(OC)c3OC)CC2)cc1` stands 38.9%; under `COc1ccc(NC(=O)CN(C)C(=O)c2cc(C)oc2C)cc1`, -15.3%.
To `O=C(OCC(=O)N1CCCCCC1)c1cccc(Cl)c1Cl` belongs 0.263%.
On to `CCC(Oc1ccccc1)C(=O)OCC(=O)Nc1c(C)nn(-c2ccccc2)c1C` (stereo unspecified), for which the activity change is 0.17%.
Take `COc1ccc(C(CNC(=O)CSc2ccccc2)N2CCOCC2)cc1` (stereo unspecified): the activity change is -6.03%.
To `CC1=C(N2CCN(c3ncccn3)CC2)CCC1=O` belongs 2.31%; to `CN(C)C(CNC(=O)c1cc(Br)c(Br)s1)c1ccco1` (stereo unspecified), 6.08%.
`CCC(C)NC(=O)c1ccc(N2CCC3(CC2)OCCO3)c([N+](=O)[O-])c1` (stereo unspecified): the activity change is -3.92%.
Under `Cc1nn(C)c(Cl)c1CN1CCC(n2nccc2NC(=O)C2CCCC2)CC1` stands 26.5%; under `O=S(=O)(NCCCN1CCOCC1)c1ccc(F)c(Cl)c1`, 4.11%; under `O=C(CSc1nnc(-c2cnccn2)n1Cc1ccco1)c1ccc(Cl)c(Cl)c1`, -187% (active).
To `Cc1noc(C)c1COc1cccc(C(=O)Nc2cccnc2)c1` belongs 7.71%; to `c1ccc(C2c3[nH]c4ccccc4c3CCN2Cc2cccn2-c2cccnc2)nc1` (stereo unspecified), 5.67%; to `COc1cccc(CNC(=O)CCC2CCCN(Cc3ccc(OC(F)F)cc3)C2)c1` (stereo unspecified), -23.2%.
Under `CCOC(=O)C1CCN(C(=O)Nc2cccc(OC)c2)CC1` stands -8.37%; under `CN(C)CCN(C(=O)CN1C(=O)c2ccccc2C1=O)c1nc2cc3c(cc2s1)OCCO3`, 8.23%.
For `CCc1cccc(CC)c1N1C(=O)CC(Sc2ccccc2N)C1=O` (stereo unspecified), the activity change was -0.824%.
Under `C[C@@H]1Cn2cnc(C(=O)Nc3ccc(CNC(=O)OC(C)(C)C)cc3)c2C(=O)N1` stands 1.51%.
To `C[C@H]1CN(c2ccc(Br)cc2)C(=O)[C@@H]1CC(=O)Nc1ccc(Br)cc1` belongs 1.02%; to `Cc1ccc2sc(N(CCN(C)C)C(=O)/C=C/c3cccs3)nc2c1C`, -101% (active).
On to `Cc1cc(C)c(S(=O)(=O)NCCCN2CCOCC2)cc1Br`, for which the activity change is 12.5%.
To `C[C@@H]1CN([C@H](C)CO)C(=O)CCCn2cc(nn2)CO[C@H]1CN(C)S(=O)(=O)c1ccc(Oc2ccccc2)nc1` belongs 10.5%; to `CCn1c(C)nc2c1C(=O)c1ccccc1C2=O`, -229% (active); to `O=C(Nc1cccc(C(=O)O)c1)/C(=C\c1ccccc1)NC(=O)c1ccc(Br)o1`, 9.44%.
On to `Cc1nc2nc[nH]n2c(=O)c1NC(=O)c1cccc(OCC(C)C)c1`, for which the activity change is -180% (active).
To `CCc1ccc2ncc(C(=O)c3ccccc3)c(N3CCOCC3)c2c1` belongs 5.15%; to `COc1ccccc1C(=O)NC(=S)Nc1ccc(N2CCOCC2)cc1`, -8.97%; to `CN(C)CCNC(=O)/C(=C/c1cccc([N+](=O)[O-])c1)NC(=O)c1ccccc1`, -79.1% (active).
To `CCN(CC)C(=O)C1=C(C)N(Cc2ccc(F)cc2)C(=O)C(CC(=O)NCc2cccc3ccccc23)C1` (stereo unspecified) belongs 6.51%; to `Cc1ccc(C(C)C)cc1OCC(=O)Nc1ccccc1N1CCCC1`, -18.3%; to `O=C(C[C@H]1C[C@@H]2c3cc(NC(=O)C4CCC4)ccc3O[C@@H]2[C@H](CO)O1)NC1CCCCC1`, -22.6%.
To `CCOC(=O)C1(CCOc2ccccc2)CCN(Cc2cc(OC)cc(OC)c2)CC1` belongs -109% (active); to `Fc1ccc2[nH]c3c(N4CCN(Cc5ccc6c(c5)OCO6)CC4)ncnc3c2c1`, 22.8%; to `COc1ccc2oc(C(=O)NCc3ccco3)c(C)c2c1`, 26.9%.
Consider `COc1ccc(F)c(-c2nc(CN3CCC(c4ccccc4)CC3)c(C)o2)c1`, for which the activity change was 21%.
Turning to `O=C(COc1ccc(Cl)cc1Cl)N/N=C/c1ccccn1`, the activity change was -7.76%.
Under `Cc1ccc(OCC(=O)Nc2ccccc2C(=O)NC2CC2)cc1` stands 36.5%; under `O=C(COC(=O)c1ccc(F)cc1)Nc1ccc2c(c1)OCO2`, -0.371%.
Under `C[C@@H]1CN([C@H](C)CO)C(=O)c2cc(-c3ccc(F)cc3)cnc2O[C@H]1CN(C)C(=O)c1ccc(F)cc1` stands 16.3%.
As to `COc1cc(C)c(CN2CCN(C(=O)CCC(=O)c3ccc(C)s3)CC2)cc1OC`, the activity change is 1.74%.
In the case of `CCOc1ccc(CCNC(=O)COC(=O)c2ccc(C)c(S(=O)(=O)N3CCOCC3)c2)cc1OCC`, the activity change is -0.902%.
Under `Cc1ccc(NC(=O)c2ccco2)cc1` stands -2.95%; under `O=C(C1CCCO1)N1CCN(C(=O)C23CC4CC(CC(C4)C2)C3)CC1` (stereo unspecified), -8.69%.
As for `O=C(CCc1ccccc1Cl)Nc1ccc(S(=O)(=O)Nc2nccs2)cc1`, the activity change was -79.2% (active).
`C[C@H]1CN([C@@H](C)CO)C(=O)CCCn2cc(nn2)CO[C@@H]1CN(C)S(=O)(=O)c1ccc(-n2cccn2)cc1`: the activity change is 12.7%.
Under `O=C(COC(=O)CCc1c[nH]c2ccccc12)Nc1cccc(Cl)c1` stands -8.07%.
